Test in all cases: cell viability relative to vehicle control; higher = less cytotoxic
Common to all, as to conditions: 10 µM

One test relates to K562. In short, it runs like this:
(§1)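 CRISPR-edited mutant clones and isogenic wild-type clones from four leukaemia lines were screened against Selleck bioactive, kinase and epigenetic probe libraries, with identity-inconsistent compounds excluded. Each compound was acoustically dispensed at a single 10 µM dose into 384-well plates holding 2000 cells in 50 µL medium per well. After 48 h the supernatant was removed and CellTiter-Glo luminescence was read. Viability was expressed as percent of the on-plate vehicle control and analysed in Genedata Screener.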

Another test relates to MARIMO. In short, it runs like this: as §1
A further test concerns MOLM14. In short, it runs like this:
as §1

A further test has as its system OCI-AML2. Summed up:
as §1

“And” between values parts separate entries of the source, which are not always exact repeats. Equal values may be shown once. Where a name gives a salt, the structure may show the parent alone.

As to `C[C@@H]1O[C@@H](O[C@H]2[C@H](O[C@H]3CC[C@@]4(C)[C@@H](CC[C@]5(C)[C@@H]4CC=C4[C@@H]6CC(C)(C)CC[C@]6(C(=O)O)CC[C@]45C)[C@]3(C)CO)OC[C@H](O)[C@@H]2O)[C@H](O)[C@H](O)[C@H]1O`, the cell viability (usually a read-out of living cells in per cent, often relative to untreated cells) in the test with K562 (SRSF2 genotype: SRSF2 P95H/wt) was 33.7% and 24.8%; in the test on K562 (SRSF2 genotype: SRSF2 wt/wt) it was 40.6%; in the test with MARIMO (SRSF2 genotype: SRSF2 P95H/wt), 71.8%; with MARIMO (SRSF2 genotype: SRSF2 wt/wt), 74.1%; with MOLM14 (SRSF2 genotype: SRSF2 P95H/wt) it was 39%; with MOLM14 (SRSF2 genotype: SRSF2 wt/wt), 45.4%. The figures for the cell viability with OCI-AML2 (SRSF2 genotype: P95H/wt) and in the test on OCI-AML2 (SRSF2 genotype: wt/wt) were 45% and 48.8%, respectively.

Consider `NC(=O)c1cnc(N[C@@H]2CCCC[C@@H]2N)nc1Nc1cccc(-n2nccn2)c1`, for which the cell viability was 16.9% and 18.1% in the test on K562 (SRSF2 genotype: SRSF2 P95H/wt); 15.9% in the test with K562 (SRSF2 genotype: SRSF2 wt/wt); 16% in the test with MARIMO (SRSF2 genotype: SRSF2 P95H/wt); 12.6% in the test with MARIMO (SRSF2 genotype: SRSF2 wt/wt); 2.43% in the test on MOLM14 (SRSF2 genotype: SRSF2 P95H/wt); 1.83% in the test on MOLM14 (SRSF2 genotype: SRSF2 wt/wt). Besides, the cell viability in the test with OCI-AML2 (SRSF2 genotype: P95H/wt) was 0.51%; in the test with OCI-AML2 (SRSF2 genotype: wt/wt), 3.84%.

In the case of `Cc1ccc(C(C)C)cc1O` [Carvacrol], the cell viability with K562 (SRSF2 genotype: SRSF2 P95H/wt) was 100% and 101%; with K562 (SRSF2 genotype: SRSF2 wt/wt) it was 98.7%; in the test with MARIMO (SRSF2 genotype: SRSF2 P95H/wt), 95.5%; with MARIMO (SRSF2 genotype: SRSF2 wt/wt) it was 99%; in the test on MOLM14 (SRSF2 genotype: SRSF2 P95H/wt), 99%; in the test on MOLM14 (SRSF2 genotype: SRSF2 wt/wt), 100%. Also, the cell viability with OCI-AML2 (SRSF2 genotype: P95H/wt) amounted to 92.8%; in the test on OCI-AML2 (SRSF2 genotype: wt/wt), 100%.

Turning to `Fc1ccc2c(/C=C/c3nn[nH]n3)c[nH]c2c1`, the cell viability in the test on K562 (SRSF2 genotype: SRSF2 P95H/wt) was 100% and 102%; with K562 (SRSF2 genotype: SRSF2 wt/wt) it was 98.6%; in the test on MARIMO (SRSF2 genotype: SRSF2 P95H/wt), 104%; in the test with MARIMO (SRSF2 genotype: SRSF2 wt/wt), 102%; in the test on MOLM14 (SRSF2 genotype: SRSF2 P95H/wt), 94.2%; in the test with MOLM14 (SRSF2 genotype: SRSF2 wt/wt) it was 96.3%. Also, the values for the cell viability with OCI-AML2 (SRSF2 genotype: P95H/wt) and in the test with OCI-AML2 (SRSF2 genotype: wt/wt) were 102% and 108%, respectively.

On to `COCCOc1ccc2c(c1)ncn2-c1ccc2cccc(N3CCC(N)CC3)c2n1`, for which the cell viability was 72.2% and 70.2% in the test on K562 (SRSF2 genotype: SRSF2 P95H/wt); 63.5% in the test with K562 (SRSF2 genotype: SRSF2 wt/wt); 2.19% in the test on MARIMO (SRSF2 genotype: SRSF2 P95H/wt); 1.07% in the test with MARIMO (SRSF2 genotype: SRSF2 wt/wt); 0.96% with MOLM14 (SRSF2 genotype: SRSF2 P95H/wt); -0.03% in the test on MOLM14 (SRSF2 genotype: SRSF2 wt/wt). For the same compound, the results for the cell viability in the test on OCI-AML2 (SRSF2 genotype: P95H/wt) and with OCI-AML2 (SRSF2 genotype: wt/wt) were 0.57% and 3.99%, respectively.

Regarding `CCN(CC)CCOc1ccc(C(=C(Cl)c2ccccc2)c2ccccc2)cc1` [Clomifene citrate (Serophene)], the cell viability was 37.2% and 36.3% with K562 (SRSF2 genotype: SRSF2 P95H/wt); 62.6% in the test on K562 (SRSF2 genotype: SRSF2 wt/wt); 57.2% in the test with MARIMO (SRSF2 genotype: SRSF2 P95H/wt); 61.7% in the test with MARIMO (SRSF2 genotype: SRSF2 wt/wt); 50.8% in the test with MOLM14 (SRSF2 genotype: SRSF2 P95H/wt); 60.9% in the test on MOLM14 (SRSF2 genotype: SRSF2 wt/wt). Besides, the cell viability came to 54.5% with OCI-AML2 (SRSF2 genotype: P95H/wt) and 52.3% with OCI-AML2 (SRSF2 genotype: wt/wt).

In the case of `CC(C)(C)C(O)C(=Cc1ccc(Cl)cc1)n1cncn1` (stereo not given) [Uniconazole], the cell viability in the test with K562 (SRSF2 genotype: SRSF2 P95H/wt) was 95.8% and 99.3%; in the test with K562 (SRSF2 genotype: SRSF2 wt/wt), 96.5%; with MARIMO (SRSF2 genotype: SRSF2 P95H/wt), 92.2%; in the test with MARIMO (SRSF2 genotype: SRSF2 wt/wt), 101%; in the test on MOLM14 (SRSF2 genotype: SRSF2 P95H/wt) it was 93.9%; in the test with MOLM14 (SRSF2 genotype: SRSF2 wt/wt) it was 105%. In addition, the cell viability with OCI-AML2 (SRSF2 genotype: P95H/wt) came to 93.8%; in the test on OCI-AML2 (SRSF2 genotype: wt/wt), 91.2%.

Take `Nc1ccc(S(N)(=O)=O)cc1` [Sulfanilamide]: the cell viability with K562 (SRSF2 genotype: SRSF2 P95H/wt) is 99.1% and 101%; in the test on K562 (SRSF2 genotype: SRSF2 wt/wt), 98.9%; with MARIMO (SRSF2 genotype: SRSF2 P95H/wt), 102%; in the test on MARIMO (SRSF2 genotype: SRSF2 wt/wt), 107%; with MOLM14 (SRSF2 genotype: SRSF2 P95H/wt) it was 96.2%; in the test with MOLM14 (SRSF2 genotype: SRSF2 wt/wt), 102%. Further, the figures for the cell viability with OCI-AML2 (SRSF2 genotype: P95H/wt) and with OCI-AML2 (SRSF2 genotype: wt/wt) were 102% and 110%, respectively.

`CN(C/C=C/C#CC(C)(C)C)Cc1cccc2ccccc12` [Terbinafine hydrochloride (Lamisil)]: the cell viability in the test on K562 (SRSF2 genotype: SRSF2 P95H/wt) is 88.5% and 88.7%; in the test on K562 (SRSF2 genotype: SRSF2 wt/wt), 90.3%; in the test with MARIMO (SRSF2 genotype: SRSF2 P95H/wt), 87.8%; in the test on MARIMO (SRSF2 genotype: SRSF2 wt/wt), 105%; in the test with MOLM14 (SRSF2 genotype: SRSF2 P95H/wt), 86.8%; in the test with MOLM14 (SRSF2 genotype: SRSF2 wt/wt) it was 99.9%. Further, the cell viability with OCI-AML2 (SRSF2 genotype: P95H/wt) is 87.4%; in the test on OCI-AML2 (SRSF2 genotype: wt/wt), 97.6%.

For the compound `C=C1/C(=C\C=C2/CCC[C@]3(C)[C@@H]([C@H](C)/C=C/[C@H](C)C(C)C)CC[C@@H]23)C[C@@H](O)C[C@@H]1O` [Doxercalciferol (Hectorol)], the cell viability in the test on K562 (SRSF2 genotype: SRSF2 P95H/wt) is 81.4% and 88.8%; with K562 (SRSF2 genotype: SRSF2 wt/wt), 86.5%; in the test on MARIMO (SRSF2 genotype: SRSF2 P95H/wt) it was 69.6%; in the test with MARIMO (SRSF2 genotype: SRSF2 wt/wt) it was 46.8%; with MOLM14 (SRSF2 genotype: SRSF2 P95H/wt), 68.5%; in the test with MOLM14 (SRSF2 genotype: SRSF2 wt/wt), 70.8%. Also, the values for the cell viability with OCI-AML2 (SRSF2 genotype: P95H/wt) and in the test on OCI-AML2 (SRSF2 genotype: wt/wt) were 55.3% and 73%, respectively.

These data come from the supplement of paper PMC10981050.
